# EPAC2 ant val = validation of human EPAC2 antagonists; EPAC2 Rap1B BODIPY-GDP exchange, fluorescence; Potency, µM (highest dose often 112 µM), without a hit: at the highest dose activity, negative = inhibition, usual class: inhibitors; 16,000 compounds, 1.7% hits; AID 1645886;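 further: 100% = activation by cAMP agonist control; nearly all actives have a fitted effect of over 40% in size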
#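 Fluorescent exchange read-out: 100 nM EPAC2 with 250 nM RAP1B–BODIPY-GDP and 50 uM GDP; BODIPY-GDP release lowers fluorescence. Read at 480/540 nm every 5 min for 30 min at room temperature; normalized to 6.5 mM cAMP.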
# EPAC1 ag val = validation of human EPAC1 agonists; 16,000 compounds, 1% hits; EPAC1 Rap1b BODIPY-GDP exchange, fluorescence; Potency, µM, for the others: max response, positive = active, usual class: activators; O95398; AID 1645883; further: nearly all actives have a fitted effect of over 70% in size
# Target sequence (O95398 whole entry, looked up): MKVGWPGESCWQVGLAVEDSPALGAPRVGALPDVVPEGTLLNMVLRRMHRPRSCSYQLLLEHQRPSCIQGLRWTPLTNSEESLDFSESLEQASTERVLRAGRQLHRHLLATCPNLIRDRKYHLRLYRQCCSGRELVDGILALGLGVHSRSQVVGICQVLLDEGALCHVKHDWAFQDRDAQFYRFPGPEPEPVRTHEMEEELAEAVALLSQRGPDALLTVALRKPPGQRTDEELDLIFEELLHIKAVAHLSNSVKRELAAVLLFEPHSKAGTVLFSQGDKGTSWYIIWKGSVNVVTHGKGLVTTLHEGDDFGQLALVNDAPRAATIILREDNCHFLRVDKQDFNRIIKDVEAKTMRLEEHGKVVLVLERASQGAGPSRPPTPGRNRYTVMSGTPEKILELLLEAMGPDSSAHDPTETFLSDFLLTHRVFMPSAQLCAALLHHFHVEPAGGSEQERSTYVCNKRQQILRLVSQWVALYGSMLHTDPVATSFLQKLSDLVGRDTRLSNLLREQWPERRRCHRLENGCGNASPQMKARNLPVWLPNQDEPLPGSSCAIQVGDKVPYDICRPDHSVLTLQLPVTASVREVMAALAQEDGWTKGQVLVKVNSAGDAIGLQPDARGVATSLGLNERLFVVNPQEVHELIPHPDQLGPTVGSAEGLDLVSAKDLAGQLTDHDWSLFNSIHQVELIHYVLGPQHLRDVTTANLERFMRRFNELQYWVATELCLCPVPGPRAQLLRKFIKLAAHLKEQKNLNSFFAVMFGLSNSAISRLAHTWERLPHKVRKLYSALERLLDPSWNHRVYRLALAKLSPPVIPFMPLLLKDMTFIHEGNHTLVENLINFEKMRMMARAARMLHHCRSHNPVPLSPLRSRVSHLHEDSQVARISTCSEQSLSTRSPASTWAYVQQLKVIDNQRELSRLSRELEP
# The depositor's hits bear a star; ? = inconclusive; ! = not active in a repeat; [ ] = dose if it differs, or a comment. Only some compounds are listed: those with a hit (about 3.1% of all), similar ones and a draw of the others. The call rests on the fitted dose curve; in most records, active means well fitted curve in the direction sought with a large enough effect; inconclusive means small, poorly fitted or top-dose-only effect, or another doubt; inactive means no such curve, though single readings can be large; an effect the other way counts as inactive or inconclusive. Unless noted, on the % scale 0 is the no-effect control and ±100 the full control effect; potency means the concentration at half of the fitted maximal effect.
SMILES,EPAC2 ant val,EPAC1 ag val
CC1(C)C(\C=C/C=C\C=C/C=C2/N(CCCCS(=O)(=O)O)c3ccc4ccccc4c3C2(C)C)=[N+](CCCCS(=O)(=O)[O-])c2ccc3ccccc3c21,-28.4%,?
CN1CCC(CN2c3ccccc3Sc3ccccc32)C1 (centres undefined),6.6%,-40.2%
CCC(=O)O[C@]1(C(=O)CCl)[C@@H](C)C[C@H]2[C@@H]3C[C@H](F)C4=CC(=O)C=C[C@]4(C)[C@@]3(F)[C@@H](O)C[C@@]21C,?,10.9%
COc1ccc2[nH]cc(CCNc3nc(-c4ccccc4OC)nc4ccccc34)c2c1,-20.8%,?
COc1ccccc1CNc1nc(-c2ccc3c(c2)OCO3)nc2ccccc12,-23.1%,100µM*
CCCCCCCCCCC/C=C\C(C)(C)/C=C\CCCC(=O)O,35.5µM*!,-58.0%
NC[C@@H]1O[C@H](O[C@H]2[C@H](O)[C@H](O[C@H]3[C@@H](O)[C@H](N)C[C@H](N)[C@H]3O[C@H]3O[C@H](CN)[C@H](O)[C@H](O)[C@H]3N)O[C@@H]2CO)[C@@H](N)[C@@H](O)[C@@H]1O,16.7%[29.6 µM],-21.8%
CC(C)C[C@H](NC(=O)[C@@H](Cc1c[nH]c2ccccc12)NC(=O)[C@H](Cc1ccc(O)cc1)NC(=O)[C@H](CO)NC(=O)[C@H](Cc1c[nH]c2ccccc12)NC(=O)[C@H](Cc1cnc[nH]1)NC(=O)[C@@H]1CCC(=O)N1)C(=O)N[C@@H](CCCN=C(N)N)C(=O)N1CCC[C@@H]1C(=O)NCC(N)=O,2.0%,-55.2%
C=C1CC2C3CCC4=CC(=O)C=C[C@]4(C)[C@@]3(F)[C@@H](O)C[C@]2(C)[C@@]1(O)C(=O)COC(C)=O (some centres undefined),4.8%,16.0%
CC1(C)CC[C@]2(C(=O)O)CC[C@@]3(C)C(=CCC4[C@@]5(C)CCC(O)C(C)(C)C5CC[C@@]43C)C2C1 (some centres undefined),-14.1%,-49.8%
Cc1nn(C)cc1CNc1nc(C)c(-c2ccn(CC3COc4ccccc4O3)n2)s1 (centres undefined),?,1.1%
COc1cc2cc3c4c(cc(OC)c(OC)c4c2cc1OC)CCN3C,50.1µM*,?
CC(=O)N[C@@H](C=O)[C@H](O)[C@H](O)[C@@H](O)CO,2.5%,28.9%
Cc1ccc(CN2CCOc3ccc(CN4CCC(O)(c5cccnc5)CC4)cc3C2)cc1,-19.6%,-18.4%
O=C(c1cnccn1)N1CCC[C@@]2(CCN(c3cccc(-c4ccccc4)c3)C2)C1,?,100µM*
COC(=O)c1ccc(C(=O)NCC2Cc3cc(F)cc(-c4cncnc4)c3O2)cc1 (centres undefined),2.51µM*,14.1%
CN1CCN(CCCN2c3ccccc3Sc3ccc(C(F)(F)F)cc32)CC1,56.2µM*!,-1.9%
CC1=C[C@H](O)CC(C)(C)[C@H]1/C=C/C(C)=C/C=C/C(C)=C/C=C/C=C(C)/C=C/C=C(C)/C=C/C1=C(C)C[C@@H](O)CC1(C)C,8.9%,-8.7%
CN(C)c1ccc(/C=C/c2c3c(nc4ccccc24)CCCC3)cc1,83.9%,100µM*
Nc1ncnc2c1ncn2[C@H]1O[C@H](CO)[C@@H](O)[C@@H]1O,12.4%,-13.7%
COc1ccccc1CC(=O)NCC1Cc2cc(F)cc(-c3cncnc3)c2O1 (centres undefined),-20.2%,2.6%
CN[C@@H]1[C@@H](O)[C@@H](O[C@@H]2[C@@H](O)[C@H](O[C@H]3O[C@H](CN)[C@@H](O)[C@H](O)[C@H]3O)[C@@H](N)C[C@H]2NC(=O)C(O)CN)OC[C@]1(C)O (some centres undefined),-1.2%,4.8%
CC(CN1c2ccccc2Sc2ccc(S(=O)(=O)N(C)C)cc21)N(C)C (centres undefined),9.8%,-53.7%
CC1(C)C(OC(=O)CCC(=O)O)CC[C@]2(C)C1CC[C@@]1(C)C2C(=O)C=C2[C@@H]3C[C@@](C)(C(=O)O)CC[C@]3(C)CCC21C (some centres undefined),3.98µM*,?
COCCn1c(=O)c(-c2cccs2)nc2cnc(OC)nc21,-3.8%,-37.4%
SMILES,EPAC2 ant val,EPAC1 ag val
CCCCC(=O)OCC(=O)[C@H]1[C@H](C)C[C@H]2[C@@H]3C[C@H](F)C4=CC(=O)C=C[C@]4(C)[C@@]3(F)[C@@H](O)C[C@@]21C,-23.5%,-23.8%
CC(C)C(=O)NCC1CCC2(CCN(Cc3ccc(-c4ccccc4Cl)o3)CC2)O1 (centres undefined),-8.7%,11.8%
CN(C)c1ccc(-c2nc(N(C)Cc3ccco3)c3ccccc3n2)cc1,-16.3%,?
CC(=O)Oc1ccc2c(c1C(C)C)CCC1C(C)(C)CCC[C@@]21C (some centres undefined),-28.0%,100µM*
NC[C@@H]1CC[C@@H](N)[C@@H](O[C@H]2[C@H](O)[C@@H](O[C@H]3O[C@H](CO)[C@@H](O)[C@H](N)[C@H]3O)[C@H](N)C[C@@H]2N)O1,11.7%,?
c1ccc(-c2csc(-c3nc4ccccc4[nH]3)n2)cc1,-15.5%,?
Clc1ccc(C(c2ccccc2Cl)C(Cl)Cl)cc1 (centres undefined),14.1µM*!,?
Cc1cc2c(c(-c3ccc(Cl)cc3)c1)OC(CNC(=O)CCC(=O)N(C)C)C2 (centres undefined),?,-17.6%
COc1ccc(CNc2nc(-c3ccc4c(c3)OCO4)nc3ccccc23)c(OC)c1,-14.8%,112µM*
O=C(Nc1ccc(Oc2ccc(Cl)cc2)c(Cl)c1)c1cc(I)cc(I)c1O,-17.6%,100µM*
CCCC(=O)NCCc1c2n(c3ccc(OC)cc13)CCCc1ccccc1-2,14.1µM*,4.6%
CC(C)c1c(C(=O)N(C)Cc2cccc3ncccc23)cnn1-c1nccc(-c2ccccc2F)n1,-26.6%,13.9%
O=C(NNCNNC(=O)c1ccncc1)c1ccncc1,8.9%,6.6%
Cc1cc(-c2cc(F)cc3c2OC(CNC(=O)CCn2cncn2)C3)ccc1F (centres undefined),79.4µM*,6.1%
O=C(OCCOCCO)c1ccccc1Nc1cccc(C(F)(F)F)c1,-19.8%[56.6 µM],-7.8%
Cc1nc2sccn2c1CN1CCOc2ccc(CN3CCN(c4ccc(F)cc4)CC3)cc2C1,?,-3.4%
N[C@H](C(=O)O)[C@@H](O)c1ccc(O)c(O)c1,79.4µM*,?
CN(C)C(=O)c1ccc(-c2nc(N(C)Cc3ccco3)c3ccccc3n2)cc1,-21.0%,?
O=C1/C(=C\c2cccs2)CCC/C1=C\c1cccs1,-0.1%,9.1%
CNCC(=O)N[C@@H](CCCN=C(N)N)C(=O)N[C@H](C(=O)N[C@@H](Cc1ccc(O)cc1)C(=O)N[C@H](C(=O)N[C@@H](Cc1cnc[nH]1)C(=O)N1CCC[C@H]1C(=O)N[C@@H](C)C(=O)O)C(C)C)C(C)C,-9.2%,-1.5%
CCCc1c(OCCCCc2nn[nH]n2)ccc(C(C)=O)c1O,8.91µM*!,10.4%
CN(Cc1ccco1)c1nc(-c2cccc(C#N)c2)nc2ccccc12,-11.9%,100µM*
C=CC(C)(C)c1[nH]c2ccccc2c1C1=C(O)C(=O)C(c2c[nH]c3c(CC=C(C)C)cccc23)=C(O)C1=O,44.7µM*,-14.1%
CCn1nc(C)cc1C(=O)NCCN1Cc2ccccc2OC(c2ccccc2F)C1 (centres undefined),-8.9%,0.5%
CC(=O)N1CCC2(CCCN(c3cccc(-c4ccccc4)c3)C2)CC1,44.7µM*,100µM*
O=C(c1cnccn1)N1CCC[C@@]2(CCN(c3ccccc3)C2)C1,-18.5%,-43.8%
